PubChem BioAssay

Biological target: Tumor necrosis factor receptor superfamily member 10B (Homo sapiens) (UniProt O14763)
Assay: caspase-8 TRAIL sensitization, hit retest, confirmation, cell-based, NB7+caspase-8, with/without TRAIL, luminescence panel (AID 651596)
Settings: NB7 neuroblastoma + caspase-8, TRAIL sensitization, luminescence viability, with TRAIL, mean of runs, at 10 µM, stronger effect = higher value; in the data active means activity above about 50%; inactive means the rest

Tumor necrosis factor receptor superfamily member 10B (Homo sapiens), sequence (O14763 whole entry, looked up): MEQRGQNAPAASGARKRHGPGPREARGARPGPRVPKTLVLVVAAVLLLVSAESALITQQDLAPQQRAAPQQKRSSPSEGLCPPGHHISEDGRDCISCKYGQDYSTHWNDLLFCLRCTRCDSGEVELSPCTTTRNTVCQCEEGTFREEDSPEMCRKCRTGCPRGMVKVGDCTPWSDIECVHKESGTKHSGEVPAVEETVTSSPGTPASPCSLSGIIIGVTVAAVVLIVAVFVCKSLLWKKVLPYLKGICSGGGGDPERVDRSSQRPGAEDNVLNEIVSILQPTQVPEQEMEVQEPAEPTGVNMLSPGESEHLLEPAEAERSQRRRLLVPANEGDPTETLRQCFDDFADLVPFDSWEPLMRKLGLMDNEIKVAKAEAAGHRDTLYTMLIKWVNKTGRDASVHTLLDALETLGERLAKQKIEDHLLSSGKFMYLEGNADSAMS

Structure (SMILES) | activity [%]
COc1ccc(Oc2cc(NC(=O)c3nn(C)cc3[N+](=O)[O-])cc([N+](=O)[O-])c2)cc1 | 94.2
COC1C(O)C(C)OC(OC2CCC3(C=O)C(CCC4C3CCC3(C)C(C5=CC(=O)OC5)CCC43O)C2)C1O (stereo not drawn) | 85.2
CCOC(=O)[C@]12Cc3ccccc3[C@H]1N(C1CCCCC1)C(=O)c1cc(OC)ccc12 | 85.5
CCC(C)C1NC(=O)C(NC(=O)C(CC(C)C)N(C)C(=O)C2CCCN2C(=O)C(C)O)C(C)OC(=O)C(Cc2ccc(OC)cc2)N(C)C(=O)C2CCCN2C(=O)C(CC(C)C)NC(=O)[C@H](C)C(=O)[C@H](C(C)C)OC(=O)CC1O (stereo partly drawn) | 96.9
N#CC1c2ccccc2-n2nncc2CN1Cc1cc(Cl)cc(Cl)c1 (stereo not drawn) | 55.8
CCCCCCCCCCCCCCCC[N+](C)(C)C | 96.8
CC1CC(C)CC(C)C(O)C(C#N)=CC=CCC(C2CCCC2C(=O)O)OC(=O)CC(O)C(C)C1 (stereo not drawn) | 94
CC1=CC2OC3CC4OC(=O)C=CC=CC(C(C)O)OCC(O)C5(C)OC5C(=O)OCC2(CC1O)C4(C)C31CO1 (stereo not drawn) | 93
COc1ccc(-n2nnnc2C(CCc2ccccc2)N2CCC(n3c(=O)[nH]c4ccccc43)CC2)cc1 (stereo not drawn) | 91.1
O=c1[nH]c2ccccc2n1C1CCN(C(c2cc3ccccc3o2)c2nnnn2-c2ccc3c(c2)OCCO3)CC1 (stereo not drawn) | 81.4
NC(=S)c1cn(C2OC(CO)C(O)C2O)c2ncnc(N)c12 (stereo not drawn) | 59.4
CCCCCN1C(=O)c2ccccc2[C@@]2(C(=O)OCC)Cc3cc(OC)ccc3[C@@H]12 | 47.4
O=c1[nH]c2ccccc2n1C1CCN(C(c2cc3ccccc3o2)c2nnnn2Cc2ccccc2)CC1 (stereo not drawn) | 73.2
CC(C)(C)n1cc(C(=O)c2ccc3ccccc3c2O)cn1 | 55.8

Tested on: not listed separately
Assay: as above
Settings: NB7 neuroblastoma + caspase-8, without TRAIL, luminescence viability, without TRAIL, mean of runs, at 10 µM

Structure (SMILES) | activity [%]
COc1ccc(Oc2cc(NC(=O)c3nn(C)cc3[N+](=O)[O-])cc([N+](=O)[O-])c2)cc1 | 97.4
COC1C(O)C(C)OC(OC2CCC3(C=O)C(CCC4C3CCC3(C)C(C5=CC(=O)OC5)CCC43O)C2)C1O (stereo not drawn) | 91.8
CCOC(=O)[C@]12Cc3ccccc3[C@H]1N(C1CCCCC1)C(=O)c1cc(OC)ccc12 | 88
CCC(C)C1NC(=O)C(NC(=O)C(CC(C)C)N(C)C(=O)C2CCCN2C(=O)C(C)O)C(C)OC(=O)C(Cc2ccc(OC)cc2)N(C)C(=O)C2CCCN2C(=O)C(CC(C)C)NC(=O)[C@H](C)C(=O)[C@H](C(C)C)OC(=O)CC1O (stereo partly drawn) | 98.2
N#CC1c2ccccc2-n2nncc2CN1Cc1cc(Cl)cc(Cl)c1 (stereo not drawn) | 86.4
CCCCCCCCCCCCCCCC[N+](C)(C)C | 96.8
CC1CC(C)CC(C)C(O)C(C#N)=CC=CCC(C2CCCC2C(=O)O)OC(=O)CC(O)C(C)C1 (stereo not drawn) | 98.7
CC1=CC2OC3CC4OC(=O)C=CC=CC(C(C)O)OCC(O)C5(C)OC5C(=O)OCC2(CC1O)C4(C)C31CO1 (stereo not drawn) | 98.3
COc1ccc(-n2nnnc2C(CCc2ccccc2)N2CCC(n3c(=O)[nH]c4ccccc43)CC2)cc1 (stereo not drawn) | 88.8
O=c1[nH]c2ccccc2n1C1CCN(C(c2cc3ccccc3o2)c2nnnn2-c2ccc3c(c2)OCCO3)CC1 (stereo not drawn) | 83.5
NC(=S)c1cn(C2OC(CO)C(O)C2O)c2ncnc(N)c12 (stereo not drawn) | 91.2
CCCCCN1C(=O)c2ccccc2[C@@]2(C(=O)OCC)Cc3cc(OC)ccc3[C@@H]12 | 63
O=c1[nH]c2ccccc2n1C1CCN(C(c2cc3ccccc3o2)c2nnnn2Cc2ccccc2)CC1 (stereo not drawn) | 75.7
CC(C)(C)n1cc(C(=O)c2ccc3ccccc3c2O)cn1 | 51
